# Potency and affinity values are given separately.
# Tested on: Candida albicans
# Conditions: 32 ug/mL
row,SMILES,Inhibition [%]
1,C#CCNc1nc(NCC#C)c(C#N)cc1C#N,3.76
2,CC(C(=O)O)c1c[nH]c2ccccc12 (centres undefined),31.5
3,CC(C)NNC(=O)Cc1c[nH]c2ccccc12,-0.05
4,COc1ccc2c(c1)cc(CO)n2C,3.54
5,Cc1ccc2nc(Cl)c(/C=N/N)cc2c1,15.7
6,N#CC1(Br)C(=NBr)Oc2ccc3ccccc3c2C1c1cccc([N+](=O)[O-])c1 (centres undefined),7.45
7,COc1ccc2c(c1)cc(CN(C)C)n2C,-0.31
8,C#CCNc1ncccn1,2.79
9,Cc1nn(-c2ccccc2)c2nc(C)n3nc(-c4ccccc4)nc3c12,-2.98
10,CC(C)(C)OC(=O)Nc1ccccn1,0.46
11,CC1=N/C(=C(\C)c2ccccc2)C(=O)O1,0.7
12,C#CCNC(=O)c1cc2cc(OCCCC3CCN(Cc4ccccc4)CC3)ccc2[nH]1,1.71
13,CCOC(=O)C1=C(C)OC(N)=C(C#N)C1c1cccnc1 (centres undefined),0.38
14,CN(C)c1cccc(C(=O)c2cccc(N(C)C)c2)c1,-0.28
15,COc1ccccc1C1c2c(ccc3ccccc23)OC(=N)C1(Br)C#N (centres undefined),5.01
16,COc1ccc2cc(C3C(C(C)=O)=C(C)Oc4nc5c(c(N)c43)CCCCC5)c(Cl)nc2c1 (centres undefined),3.71
17,N#Cc1cccnc1N,1.57
18,CCOC(=O)/C(C#N)=C\c1ccc(C)cc1,1.42
19,O=C(Cc1cccc2ccccc12)N/N=C/c1c[nH]c2ccccc12,1.2

# Tested on: Cryptococcus neoformans
# Conditions: Concentration 32 ug.mL-1; ASSAY_TEST Inhibition of Fungal Growth; detection method Resazurin; Absorption (OD600-OD570); plate type 384well; NBS; CORNING #3640
row,SMILES,Inhibition [%]
1,Cc1ccc(C(O)SNNc2ncnc3c2cnn3-c2ccccc2)cc1 (centres undefined),-4.5
2,COc1nc(N)c(C#N)c(-c2ccccc2)c1C#N,-13.41
3,Cn1cc(/C=C2\NC(=S)NC2=O)c2ccccc21,-4.32
4,Cl.NC1(C(=O)O)CC1c1cccc(Cl)c1 (centres undefined),-0.59
5,CC(=O)NC=C1C(=O)OC(C)(C)OC1=O,-4.92
6,COc1ccc(C2C(C#N)=C(N)Oc3ccc4ccccc4c32)cc1OC (centres undefined),-62.6
7,COc1nc2ccc(C)cc2cc1C=O,-4.83
8,Nc1c2c(nc3c1C(c1ccc([N+](=O)[O-])cc1)c1c(ccc4ccccc14)O3)CCCC2 (centres undefined),-0.47
9,CC1(C)OC(=O)C(=Cc2ccc([N+](=O)[O-])cc2)C(=O)O1,-6.06
10,C1CNCCNCCNCCNC1,-3.46
11,O=C1OC(c2ccccc2)=NC1=Cc1ccccc1Cl,-1.51
12,CN1C/C(=C\Br)n2c1c(C#N)cc(C#N)c2=O,-48.49
13,COc1nc(Cl)c(C#N)c(-c2ccccc2)c1C#N,-41.05
14,CCOC(=O)c1c[nH]c2ccc(OC)cc12,-7.29
15,COc1ccc(C2C(C#N)=C(Cl)Oc3c2ccc2ccccc32)cc1OC (centres undefined),-55.36
16,CC/C(C)=N/NC(=O)Cc1c[nH]c2ccccc12,-5.32
17,Cn1c(C(=O)N2CCOCC2)cc2cc(OCCCC3CCN(Cc4ccccc4)CC3)ccc21,-96.05
18,CC(=O)CC(=O)N1[C@@H]2C[C@H]3CCC2(CS1(=O)=O)C3(C)C,-2.49

row,SMILES,Inhibition [%]
1,COc1ccc(C2c3c(nc4c(c3N)CCCC4)Oc3ccc4ccccc4c32)cc1OC (centres undefined),0.83
2,C#CCN(C)Cc1cc2cc(O)ccc2n1C.Cl,-73.69
3,C#CCNc1nc(NCC#C)c(C#N)cc1C#N,23.66
4,CC(C(=O)O)c1c[nH]c2ccccc12 (centres undefined),-3.89
5,CC(C)NNC(=O)Cc1c[nH]c2ccccc12,-1.92
6,COc1ccc2c(c1)cc(CO)n2C,-5.23
7,Cc1ccc2nc(Cl)c(/C=N/N)cc2c1,-3.85
8,N#CC1(Br)C(=NBr)Oc2ccc3ccccc3c2C1c1cccc([N+](=O)[O-])c1 (centres undefined),-42.61
9,COc1ccc2c(c1)cc(CN(C)C)n2C,-1.62
10,C#CCNc1ncccn1,-63.47
11,Cc1nn(-c2ccccc2)c2nc(C)n3nc(-c4ccccc4)nc3c12,-5.73
12,CC(C)(C)OC(=O)Nc1ccccn1,-68.78
13,CC1=N/C(=C(\C)c2ccccc2)C(=O)O1,-3.17
14,C#CCNC(=O)c1cc2cc(OCCCC3CCN(Cc4ccccc4)CC3)ccc2[nH]1,-106.43
15,CCOC(=O)C1=C(C)OC(N)=C(C#N)C1c1cccnc1 (centres undefined),-18.71
16,CN(C)c1cccc(C(=O)c2cccc(N(C)C)c2)c1,-8.01
17,COc1ccccc1C1c2c(ccc3ccccc23)OC(=N)C1(Br)C#N (centres undefined),-63.67

# — ChEMBL document CHEMBL4513135, “CO-ADD screening of IQOG CSIS (Spain) compounds”
